Source: PubChem BioAssay

Each molecule was assayed against Follistatin (Homo sapiens) (UniProt P19883) (assay: FST protein binding to printed compounds – biochemical, small-molecule microarray, 635/667 nm fluorescence, primary screen (AID 1132)). Settings: 635 nm fluorescence, higher = more signal.
Chain of Follistatin (Homo sapiens) (P19883 whole entry, looked up): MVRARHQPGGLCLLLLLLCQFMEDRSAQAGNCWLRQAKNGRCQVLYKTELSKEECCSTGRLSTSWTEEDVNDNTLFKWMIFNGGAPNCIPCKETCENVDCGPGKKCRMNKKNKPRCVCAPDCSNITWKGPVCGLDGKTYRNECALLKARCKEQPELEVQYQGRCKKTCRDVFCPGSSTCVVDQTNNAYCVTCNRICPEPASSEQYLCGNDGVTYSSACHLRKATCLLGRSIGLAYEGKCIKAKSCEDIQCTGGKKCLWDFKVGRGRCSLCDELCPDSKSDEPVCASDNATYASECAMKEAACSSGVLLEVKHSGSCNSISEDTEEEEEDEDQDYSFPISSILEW

SMILES	composite z-score
COc1ccc(CCNC(=O)[C@@]2(Sc3ccc(C)cc3)CC(=O)N(C(C)C)[C@@H]2c2ccc(CO)cc2I)cc1	-0.147
COC(=O)[C@@]1(Cc2ccc(F)cc2)[C@H]2c3cc(C(=O)N4CCCC4)n(Cc4ccc(S(C)(=O)=O)cc4)c3C[C@H]2CN1C(=O)c1ccccc1	0.751
O=C1c2ccccc2[C@](Cc2ccccc2I)(C(=O)NCCN2CCOCC2)[C@H](c2ccc(CO)cc2)N1C1CCCCC1	1.34
COC(=O)[C@@]1(CCS(=O)(=O)c2ccccc2)N=C(c2ccc(OCCCO)cc2)O[C@H]1c1ccccc1CN=[N+]=[N-]	1.31
COCCOC(=O)N1C(=O)[C@@]2(c3cc(C#CCNC(N)=O)ccc31)[C@H](C(=O)Nc1nc3ccccc3s1)[C@H]1C(=O)O[C@H](c3ccccc3)[C@H](c3ccccc3)N1[C@@H]2c1ccc(OCCO)cc1	1.36
CC(C)NC(=O)[C@@H]1c2ccccc2C(=O)N(C2Cc3ccccc3C2)[C@H]1c1ccc(CO)cc1	0.351
CC(C)=CCCC(C)=CC(O)C1C=CC2C(=O)N(C)C(=O)C2N1Nc1ccccc1 (centres undefined)	1.38
[N-]=[N+]=NCc1ccccc1C[C@]1(C(=O)N2CCCCC2)N=C(c2ccc(OCCCO)cc2)O[C@H]1c1ccccc1N=[N+]=[N-]	0.887
CCOC(=O)C[C@H]1[C@H](OC(=O)c2ccc(C(=O)c3ccccc3)cc2)[C@@H](NC(=O)CC(C)C)c2cc(OCCCO)ccc2N1C(=O)c1ccc2ccccc2n1	1.15

The molecules below were run against Fibroblast growth factor 2 (Homo sapiens) (UniProt P09038) (assay: basic fibroblast growth factor binding to printed compounds – biochemical, small-molecule microarray, 635/667 nm fluorescence, primary screen (AID 1133)). Settings: FGF2, fluorescence 635/667, higher = more signal.
Chain of Fibroblast growth factor 2 (Homo sapiens) (P09038 whole entry, looked up): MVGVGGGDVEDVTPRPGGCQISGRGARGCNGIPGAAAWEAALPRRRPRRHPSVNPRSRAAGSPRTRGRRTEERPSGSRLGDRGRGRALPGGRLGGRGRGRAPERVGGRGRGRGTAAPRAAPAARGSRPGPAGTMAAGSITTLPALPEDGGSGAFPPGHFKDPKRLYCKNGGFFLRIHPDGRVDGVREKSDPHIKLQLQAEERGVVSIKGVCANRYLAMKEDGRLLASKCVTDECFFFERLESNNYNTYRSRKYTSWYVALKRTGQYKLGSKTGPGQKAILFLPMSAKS

SMILES	composite z-score
C=C(COC)/C(=C/C[C@H](OC(C)=O)c1ccc(CO)o1)c1cc(C(=O)OC)ccc1OC	-0.1
O=C(NCCN1CCOCC1)C1N=C(c2ccc(OCCCO)cc2)N(c2ccccc2)O1 (centres undefined)	1.58
COCCOC(=O)N1C(=O)[C@@]2(c3cc(C#CCCO)ccc31)[C@H](C(=O)N1CCCCCCC1)[C@H]1C(=O)O[C@H](c3ccccc3)[C@H](c3ccccc3)N1[C@@H]2c1ccc(OCCO)cc1	1.51
COc1cc(Br)cc(C(O)C2C=CC3C(=O)N(C)C(=O)C3N2N2CCCCC2)c1OC (centres undefined)	-1.38
C=C(C)[C@@H]1CC=C(C(O)C2C=CC3C(=O)N(C)C(=O)C3N2Nc2ccccc2)CC1 (some centres undefined)	1.12
O=C(N1CCCCC1)[C@]1(Cc2ccccc2)N=C(c2ccc(OCCCO)cc2)O[C@@H]1c1ccccc1	0.042
CC(C)c1ccc(NN2C(C(O)c3ccc(B(O)O)cc3)C=CC3C(=O)N(c4ccccc4)C(=O)C32)cc1 (centres undefined)	-0.159
C=CCNC(=O)[C@@H]1[C@H]2C(=O)O[C@H](c3ccccc3)[C@H](c3ccccc3)N2[C@H](c2ccccc2OCCO)[C@@]12C(=O)N(C(=O)OCCOC)c1ccccc12	1.49
CC(C)C(O)C1C=CC2C(=O)N(c3ccccc3)C(=O)C2N1Nc1ccc([N+](=O)[O-])cc1 (centres undefined)	-0.378
COC(=O)[C@@]1(Cc2ccc(OC)cc2)[C@@H]2C(=CC(=O)[C@H]2CC(=O)C(=O)N2CCCC2)CN1C(=O)c1ccccc1	-0.322
COC(=O)[C@@]1(Cc2ccc(OC)cc2)[C@H]2c3cc(C(=O)N(C)C)n(Cc4ccc(S(C)(=O)=O)cc4)c3C[C@H]2CN1C(=O)c1ccccc1	-0.56
COCCOC(=O)N1C(=O)[C@@]2(c3cc(C#CC4(O)CCCCCC4)ccc31)[C@H](c1ccc(OCCO)cc1)N1[C@H](c3ccccc3)[C@H](c3ccccc3)OC(=O)[C@H]1[C@@H]2C(=O)N1CCN(c2ncccn2)CC1	0.758
COc1ccc(C#Cc2ccc3c(c2)[C@]2(C(=O)N3)[C@H](C(=O)Nc3nc4ccccc4s3)[C@H]3C(=O)O[C@H](c4ccccc4)[C@H](c4ccccc4)N3[C@@H]2c2ccc(O)cc2)cc1	0.882
OCCCC1=CC(c2cccs2)N(Cc2cc3c(cc2Br)OCO3)CC1 (centres undefined)	0.076
CCN(CC)c1ccc(N2CC=CC34O[C@@H]5C=CCCOC(=O)C5[C@H]3C(=O)N(CCCCCCO)[C@@H]4C2=O)cc1 (some centres undefined)	-0.551
CCCCCN1CC=CC23O[C@@H]4/C=C\CCC(C)OC(=O)C4[C@H]2C(=O)N(C(C)CO)[C@@H]3C1=O (some centres undefined)	-0.556
CC(C)OC(=O)C=C1C[C@@H](c2ccccn2)O[C@@H](c2ccccn2)O1	0.935
C=CCOC(=O)[C@H]1[C@@H]2C(=O)O[C@@H](c3ccccc3)[C@@H](c3ccccc3)N2[C@@H](c2ccc(OCCOC(=O)[C@@H]3C[C@@H]4C(=O)N[C@@H](CCCCNC(C)=O)C(=O)N4[C@@H]3c3ccc(O)cc3)cc2)[C@]12C(=O)Nc1ccccc12	1.49

SMILES	composite z-score
Cc1nc2cc(Br)ccc2c(=O)o1	-0.0519
C=CCOC(=O)[C@H]1[C@@H]2C(=O)O[C@@H](c3ccccc3)[C@@H](c3ccccc3)N2[C@@H](c2ccc(OCCOC(=O)[C@H]3C[C@H]4C(=O)N[C@@H](CCCCNC(C)=O)C(=O)N4[C@H]3c3ccc(O)cc3)cc2)[C@]12C(=O)Nc1ccc(I)cc12	1.46
C=C[C@@H](COC(=O)OC(C)(C)C)N(Cc1ccc(OC)cc1)S(=O)(=O)c1ccc(Br)cc1	0.683
COc1ccc([Si](C)(C)[C@H]2[C@H](CCO)O[C@@]3(C(=O)N(Cc4ccc(N(C=O)c5ccccc5)cc4)c4ccccc43)[C@@H]2C)cc1	-0.408
COCCOC(=O)N1C(=O)[C@@]2(c3cc(C#Cc4ccc(OC)cc4)ccc31)[C@H](c1ccc(OCCO)cc1)N1[C@H](c3ccccc3)[C@H](c3ccccc3)OC(=O)[C@H]1[C@@H]2C(=O)N1CCN(c2ncccn2)CC1	1.43
COc1ccc(C#Cc2ccc3c(c2)[C@]2(C(=O)N3)[C@H](c3ccccc3OCCO)N3[C@H](c4ccccc4)[C@H](c4ccccc4)OC(=O)[C@H]3[C@@H]2C(=O)Nc2nc3ccccc3s2)cc1	1.19
CCCC[C@@H]1C[C@H]1[C@@H](NC(=O)C(C)(C)C)c1ccc(C(F)(F)F)cc1	-1.4
COC(=O)C(CC#Cc1ccc2c(c1)[C@]1(C(=O)N2)[C@H](c2ccc(OCCO)cc2)N2[C@H](c3ccccc3)[C@H](c3ccccc3)OC(=O)[C@H]2[C@@H]1C(=O)Nc1nc2ccccc2s1)C(=O)OC	0.408
COc1ccc(CCNC(=O)[C@@]2(Sc3ccc(C)cc3)CC(=O)N(C(C)C)[C@@H]2c2ccc(CO)cc2I)cc1	-0.172
COC(=O)[C@@]1(Cc2ccc(F)cc2)[C@H]2c3cc(C(=O)N4CCCC4)n(Cc4ccc(S(C)(=O)=O)cc4)c3C[C@H]2CN1C(=O)c1ccccc1	0.264
O=C1c2ccccc2[C@](Cc2ccccc2I)(C(=O)NCCN2CCOCC2)[C@H](c2ccc(CO)cc2)N1C1CCCCC1	0.804
COC(=O)[C@@]1(CCS(=O)(=O)c2ccccc2)N=C(c2ccc(OCCCO)cc2)O[C@H]1c1ccccc1CN=[N+]=[N-]	0.55
COCCOC(=O)N1C(=O)[C@@]2(c3cc(C#CCNC(N)=O)ccc31)[C@H](C(=O)Nc1nc3ccccc3s1)[C@H]1C(=O)O[C@H](c3ccccc3)[C@H](c3ccccc3)N1[C@@H]2c1ccc(OCCO)cc1	1.08
CC(C)NC(=O)[C@@H]1c2ccccc2C(=O)N(C2Cc3ccccc3C2)[C@H]1c1ccc(CO)cc1	0.162
CC(C)=CCCC(C)=CC(O)C1C=CC2C(=O)N(C)C(=O)C2N1Nc1ccccc1 (centres undefined)	0.709
[N-]=[N+]=NCc1ccccc1C[C@]1(C(=O)N2CCCCC2)N=C(c2ccc(OCCCO)cc2)O[C@H]1c1ccccc1N=[N+]=[N-]	-0.0521
CCOC(=O)C[C@H]1[C@H](OC(=O)c2ccc(C(=O)c3ccccc3)cc2)[C@@H](NC(=O)CC(C)C)c2cc(OCCCO)ccc2N1C(=O)c1ccc2ccccc2n1	0.94
